Consider 20 molecules from PubChem BioAssay (EPA / NIEHS).

A short description of assay [1]: TOX21_p53_BLA_p2_viability: Viability Assessment in the Tox21 HCT-116 p53 Agonism Beta-lactamase Assay, Phase 2 (AID 2283591).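 Also: compound exposure lasted 16 h at 37 °C; actives lower the ATP signal meaning cytotoxicity.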 In outline: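 Cytotoxicity readout: CellTiter-Glo ATP luminescence, 30 min at room temperature, after the beta-lactamase read. Cells were HCT116 exposed 16 h at 37C to compounds pin-transferred at 217-fold dilution from DMSO stocks.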
Assay [2] deals with Cellular tumor antigen p53 (Homo sapiens) (UniProt P04637). Put plainly: TOX21_p53_BLA_p2_ratio: Tox21 HCT-116 p53 Agonism Beta-lactamase Assay, Ratio, Phase 2 (AID 2283592). In a few lines: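 DMSO-normalized, positive-direction endpoint derived from the 460 nm/530 nm FRET ratio in HCT116 p53 beta-lactamase reporter cells exposed 16 h at 37C and loaded with CCF4-AM for 2 h.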
Cellular tumor antigen p53 (Homo sapiens), sequence (P04637 whole entry, looked up): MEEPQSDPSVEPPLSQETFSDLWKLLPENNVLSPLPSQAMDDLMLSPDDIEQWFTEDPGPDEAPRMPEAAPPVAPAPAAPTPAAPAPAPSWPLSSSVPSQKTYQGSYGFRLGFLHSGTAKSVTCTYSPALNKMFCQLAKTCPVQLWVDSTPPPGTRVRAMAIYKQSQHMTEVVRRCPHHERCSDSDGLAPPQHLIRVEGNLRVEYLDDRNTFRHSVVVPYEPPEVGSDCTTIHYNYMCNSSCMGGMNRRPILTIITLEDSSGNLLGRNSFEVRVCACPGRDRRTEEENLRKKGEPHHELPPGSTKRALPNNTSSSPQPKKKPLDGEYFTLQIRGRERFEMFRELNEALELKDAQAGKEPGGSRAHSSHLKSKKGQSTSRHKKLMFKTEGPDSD

A short description of assay [3]: TOX21_p53_BLA_p3_viability: Viability Assessment in the Tox21 HCT-116 p53 Agonism Beta-lactamase Assay, Phase 3 (AID 2283593).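 Also: cells exposed to compound for 16 h before reading.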 In a few lines:
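Cellular ATP was quantified by CellTiter-Glo luminescence, read after 30 min at room temperature. Beforehand, HCT116 cells (4000/well) received compound 5 h post-seeding, 217-fold diluted from DMSO, then incubated 16 h at 37C.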

In assay [4] the target is Cellular tumor antigen p53 (Homo sapiens) (UniProt P04637). In words: TOX21_p53_BLA_p3_ratio: Tox21 HCT-116 p53 Agonism Beta-lactamase Assay, Ratio, Phase 3 (AID 2283596). In a few lines:
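Cells were seeded at 4000/well, rested 5 h at 37C, then dosed with DMSO compound solutions (217-fold dilution) for 16 h. CCF4-AM substrate was loaded for 2 h at room temperature, and the 460/530 nm emission ratio was fitted for gain of signal versus DMSO.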

A short description of assay [5]: TOX21_p53_BLA_p4_viability: Viability Assessment in the Tox21 HCT-116 p53 Agonism Beta-lactamase Assay, Phase 4 (AID 2283597).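 Also: hits lower the luminescence signal meaning cytotoxicity.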 In a few lines:
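In this multiplexed secondary endpoint, HCT116 cells (4000 per well, compound at 5 h, 16 h treatment) received CellTiter-Glo after the beta-lactamase read. Luminescence after 30 min RT reflects ATP, and falling signal marks cytotoxicity.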

Assay [6] concerns the target Cellular tumor antigen p53 (Homo sapiens) (UniProt P04637). In words: TOX21_p53_BLA_p5_ratio: Tox21 HCT-116 p53 Agonism Beta-lactamase Assay, Ratio, Phase 5 (AID 2283599). In a few lines:
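Beta-lactamase reporter ratio (blue 460 nm over green 530 nm, 405 nm excitation) after 2 h CCF4-AM loading, in HCT-116 cells exposed 16 h at 37 C to compounds pinned at 217-fold dilution. Increases relative to DMSO baseline scored.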

A short description of assay [7]: TOX21_p53_BLA_p5_viability: Viability Assessment in the Tox21 HCT-116 p53 Agonism Beta-lactamase Assay, Phase 5 (AID 2283600). In a few lines: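 Here cell health was gauged by ATP levels in wells holding 4000 cells, each treated 16 h with DMSO-delivered compounds at 217-fold dilution; reduced luminescence marked toxicity.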
In assay [8] the target is Cellular tumor antigen p53 (Homo sapiens) (UniProt P04637). In words: TOX21_p53_BLA_p4_ratio: Tox21 HCT-116 p53 Agonism Beta-lactamase Assay, Ratio, Phase 4 (AID 2283601). In a few lines: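 Signal is the blue/green (460nm/530nm) ratio of cleaved versus uncleaved CCF4-AM substrate, read after 2 h substrate loading. Cells were HCT116 carrying the p53-responsive beta-lactamase reporter, dosed 16 h at 37C, 5% CO2; CellTiter-Glo measured in parallel.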

SMILES strings stand for the structures. Several values for one entry are separate records, joined by “and”; a condition that tells them apart may be missing. Equal entries are not always repeated. Inconclusive results are not listed. Activity calls are given as the source filed them. The calls were made as follows: active = hit-call score of the fitted dose curve at least 0.9, where 1 is the maximum; inconclusive = response in the unintended direction; inactive = score below 0.9.

As for `CC1(S(=O)(=O)O)CC(=O)c2ccccc2C1=O` (stereo not given), the molecule was called inactive in assay [1], in assay [3], in assay [5], in assay [7] and in assay [8]. For the same molecule, the AC50 – broadly, the midpoint of the concentration-response curve, whichever way the signal moves – in assay [2] is 34.5 µM (active); in assay [4], 43.4 µM (active); in assay [6], 36.7 µM (active).
Regarding `C=CC(=O)Nc1cc2c(Nc3ccc(F)c(Cl)c3)ncnc2cc1OCCCN1CCOCC1`, the call in assay [1], in assay [2], in assay [5], in assay [6] and in assay [7] was inactive. In addition, the AC50 in assay [3] was 38.7 µM (active); in assay [4], 25.4 µM (active); in assay [8] it was 7.82 µM (active).
Take `CN[C@H]1CC[C@@H](c2ccc(Cl)c(Cl)c2)c2ccccc21`: the concentration at half-maximal activity (AC50) in assay [1] is 33.6 µM (active); in assay [3], 42 µM (active); in assay [5], 34.6 µM (active); in assay [8], 36.8 µM (active). Besides, the outcome in assay [2], in assay [4], in assay [6] and in assay [7] was inactive.
In the case of `CCN(CC)CCCC(C)Nc1c2ccc(Cl)cc2nc2ccc(OC)cc12` (stereo not given), the molecule was classed as inactive in assay [1], in assay [3], in assay [5] and in assay [7]. Besides, the AC50 in assay [2] is 25.8 µM (active); in assay [4], 23.7 µM (active); in assay [6] it was 38.7 µM (active); in assay [8], 35.1 µM (active).
As for `c1ccc(-c2ccc(C(c3ccccc3)n3ccnc3)cc2)cc1` (stereo not given), the result in assay [1], in assay [3] and in assay [7] was inactive. The AC50 in assay [2] was 35.9 µM (active); in assay [4] it was 39.5 µM (active); in assay [5], 38.2 µM (active); in assay [6], 36.5 µM (active); in assay [8], 34.1 µM (active).
Take `CCc1oc2ccccc2c1C(=O)c1cc(I)c(O)c(I)c1`: the AC50 is 23 µM (active) in assay [1]; 7.59 µM (active) in assay [2]; 26.1 µM (active) in assay [3]; 20.8 µM (active) in assay [4]; 11 µM (active) in assay [5]; 24.1 µM (active) in assay [7]. Also, in assay [8], the AC50 was 6.73 µM (active). Besides, the outcome in assay [6] was inactive.
For the molecule `CCN(CC)C(=O)/C(C#N)=C/c1cc(O)c(O)c([N+](=O)[O-])c1`, the outcome in assay [1], in assay [3], in assay [4], in assay [5], in assay [6] and in assay [7] was inactive. For the same molecule, the result in assay [8] was inactive. The AC50 in assay [2] is 33.7 µM (active).
For the molecule `CCC(=O)O[C@]1(C(=O)SCF)[C@H](C)C[C@H]2[C@@H]3C[C@H](F)C4=CC(=O)C=C[C@]4(C)[C@@]3(F)[C@@H](O)C[C@@]21C`, the molecule was called inactive in assay [1], in assay [2], in assay [3], in assay [4], in assay [5] and in assay [6]. Moreover, the result in assay [7] and in assay [8] was inactive.
In the case of `O=C(CS)Nc1ccccc1`, the call in assay [1], in assay [2], in assay [3], in assay [4], in assay [5] and in assay [6] was inactive. Besides, the molecule was classed as inactive in assay [7] and in assay [8].
As for `Nc1nc(F)nc2c1ncn2[C@@H]1O[C@H](CO)[C@@H](O)[C@@H]1O`, the outcome in assay [1], in assay [3], in assay [5] and in assay [7] was inactive. Besides, the AC50 in assay [2] is 21.1 µM (active) and 20 µM (active); in assay [4], 13.2 µM (active) and 20.6 µM (active); in assay [6], 22.5 µM (active) and 25.2 µM (active); in assay [8], 22.5 µM (active) and 24 µM (active).
In the case of `O=C(O)c1cc(-c2ccccc2)nc2ccccc12`, the molecule was classed as inactive in assay [1], in assay [2], in assay [3], in assay [4], in assay [5] and in assay [6]. The result in assay [7] and in assay [8] was inactive.
Consider `CC[C@@]1([C@@H]2O[C@@H]([C@H]3O[C@@](O)(CO)[C@H](C)C[C@@H]3C)C[C@@H]2C)CC[C@H]([C@]2(C)CC[C@]3(C[C@H](O)[C@@H](C)[C@@H]([C@@H](C)[C@@H](OC)[C@H](C)C(=O)O)O3)O2)O1` (stereo in doubt), for which the molecule was classed as inactive in assay [1], in assay [2], in assay [3], in assay [4], in assay [5] and in assay [6]. The outcome in assay [7] and in assay [8] was inactive.
On to `N=C1N=C(N)c2cc3ccccc3cc21`, for which the AC50 in assay [1] was 23.6 µM (active); in assay [2], 11.6 µM (active); in assay [3] it was 38.5 µM (active); in assay [4] it was 18.5 µM (active); in assay [5], 21 µM (active); in assay [6] it was 15 µM (active). Also, the AC50 in assay [7] is 27.4 µM (active); in assay [8] it was 19.8 µM (active).
Take `O=C1c2ccccc2C(=O)C1(O)O`: the AC50 was 88.5 µM (active) in assay [1]; 31.8 µM (active) in assay [2]; 63.8 µM (active) in assay [3]; 22.8 µM (active) in assay [4]; 60.2 µM (active) in assay [5]; 29 µM (active) in assay [6]. The AC50 in assay [8] is 36.3 µM (active). In addition, the result in assay [7] was inactive.
On to `Cc1c(C)n(Cc2ccccc2)c2ccc(C(=O)OCCN(C)C)cc12`, for which the result in assay [1], in assay [2], in assay [3], in assay [4], in assay [6] and in assay [7] was inactive. In assay [8], the outcome was inactive. Besides, in assay [5], the AC50 is 18.3 µM (active).
For `Cc1ccc(S(=O)(=O)NC(=O)NC2CCCCCCC2)cc1`, the result in assay [1], in assay [2], in assay [3], in assay [4], in assay [5] and in assay [6] was inactive. Besides, the result in assay [7] and in assay [8] was inactive.
For the molecule `CCN(CC)CCOc1ccc(Cc2ccccc2)cc1`, the values for the AC50 in assay [1] and in assay [5] were 42.2 µM (active) and 33.8 µM (active), respectively. Also, the result in assay [2], in assay [3], in assay [4], in assay [6], in assay [7] and in assay [8] was inactive.
For the molecule `C1CCCC1.C1CCCC1.[Cl][V][Cl]`, the result in assay [1], in assay [2], in assay [3], in assay [4], in assay [6] and in assay [7] was inactive. Also, in assay [8], the outcome was inactive. Also, the AC50 in assay [5] is 40.3 µM (active).
For the molecule `CN=C(N)NCCC[C@H](N)C(=O)O`, the molecule was called inactive in assay [1], in assay [2], in assay [3], in assay [4], in assay [5] and in assay [6]. Also, the outcome in assay [7] and in assay [8] was inactive.
As to `Oc1ccc(Cl)cc1Sc1cc(Cl)ccc1O`, the AC50 was 31.3 µM (active) and 23 µM (active) in assay [1]; 31.8 µM (active) and 8.26 µM (active) in assay [2]; 46 µM (active) and 23 µM (active) in assay [3]; 46 µM (active) and 21.2 µM (active) in assay [4]; 53.9 µM (active) and 15.2 µM (active) in assay [5]; 72.3 µM (active) and 32.1 µM (active) in assay [6]. For the same molecule, the AC50 in assay [7] was 70.2 µM (active) and 23 µM (active); in assay [8], 65 µM (active) and 28.6 µM (active).
